KCNQ2 block: blocks the rat KCNQ2 potassium channel | O88943 | CHO-K1 KCNQ2, FluxOR thallium flux, 20 min; stronger effect = lower value | B-score at 10 µM | actives 1.1% (n = 310,000);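 active = fluorescence ratio B-score at most minus 3 library SDs, with starting brightness B-score within 2 library SDs, cut at about -5.5 in these data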
Target sequence (O88943 whole entry, looked up): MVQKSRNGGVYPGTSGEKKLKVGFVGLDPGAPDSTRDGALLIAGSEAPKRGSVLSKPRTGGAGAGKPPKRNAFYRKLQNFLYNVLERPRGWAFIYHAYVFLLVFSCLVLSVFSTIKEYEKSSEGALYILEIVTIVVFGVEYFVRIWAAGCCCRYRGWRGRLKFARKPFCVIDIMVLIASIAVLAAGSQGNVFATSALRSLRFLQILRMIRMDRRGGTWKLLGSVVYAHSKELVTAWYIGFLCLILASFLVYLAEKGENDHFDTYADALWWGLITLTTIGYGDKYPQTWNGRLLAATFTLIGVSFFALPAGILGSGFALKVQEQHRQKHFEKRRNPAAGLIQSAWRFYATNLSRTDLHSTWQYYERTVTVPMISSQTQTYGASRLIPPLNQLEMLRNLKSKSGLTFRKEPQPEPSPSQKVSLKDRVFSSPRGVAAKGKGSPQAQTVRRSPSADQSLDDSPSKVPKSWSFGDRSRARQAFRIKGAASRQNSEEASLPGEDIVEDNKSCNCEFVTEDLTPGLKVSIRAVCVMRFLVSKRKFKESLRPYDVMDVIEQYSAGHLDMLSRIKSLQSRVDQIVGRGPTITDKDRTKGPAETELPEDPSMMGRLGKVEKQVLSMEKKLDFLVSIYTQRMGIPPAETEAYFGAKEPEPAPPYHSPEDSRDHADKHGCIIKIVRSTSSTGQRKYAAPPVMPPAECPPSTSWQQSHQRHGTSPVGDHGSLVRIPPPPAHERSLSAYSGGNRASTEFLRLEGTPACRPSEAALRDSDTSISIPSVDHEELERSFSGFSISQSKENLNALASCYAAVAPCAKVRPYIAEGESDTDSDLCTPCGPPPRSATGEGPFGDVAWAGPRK
KCNQ2 pot: potentiators of rat KCNQ2 potassium channel | O88943 | CHO-K1 KCNQ2, FluxOR thallium flux fluorescence; stronger effect = higher value | B-score at 10 µM | actives 0.54% (n = 310,000);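 active = fluorescence ratio B-score at least 3 SD of library B-scores, with initial fluorescence B-score within 3 of them, cut at about 5.3 in these data; same plate scores as AID 2156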;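 also: B-score of peak minus minimum over baseline fluorescence ratio after K+ and Tl+ stimulus; positive B-score means potentiation of KCNQ2 with more thallium influx and brighter signal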
* = called active by the depositor; i = inactive; nt = not tested or not shown. An excerpt weighted towards active compounds, which were near 1.6% of everything screened.

SMILES	KCNQ2 block	KCNQ2 pot
COc1ccc(C2/C=C\CN(C(=O)Nc3ccccc3-c3ccccc3)CC(=O)N2Cc2ccc(F)cc2)cc1 (configuration not stated)	-6.4*	-6.4
COc1ccc(NC(=O)/C(=C\c2cc(OC)c(OC)cc2[N+](=O)[O-])NC(=O)c2ccccc2)cc1	-7.2*	-7.2
CCn1c(=O)c(C(=O)Nc2ccccc2C)c(O)c2ccccc21	i	nt
NS(=O)(=O)c1ccc(NC(=O)C2CCCO2)cc1 (configuration not stated)	i	nt
COc1cc(CC(=O)O)ccc1O	i	nt
CN=c1oc2ccc(Cl)cc2cc1C(N)=O	i	nt
C=CCn1c(=O)c(C(=O)Nc2ccccc2O)c(O)c2ccccc21	i	nt
O=S(=O)(Cc1ccccc1)Nc1ccccc1Br	i	nt
CCOc1cc(N2CCOCC2)c(OCC)cc1NC(=O)CN1C(=O)NC(C)(C2CC2)C1=O (configuration not stated)	i	nt
Cn1c(=O)n(CC(N)=O)c(=O)c2c1nc(Br)n2Cc1ccccc1	i	0.07
Cc1ccc(NC(=O)C(=O)NNC(=O)c2ccccc2C)cc1Cl	i	12*
CCOC(=O)c1sc(NC(=O)C(C)Sc2nc(N)cc(=O)[nH]2)nc1C (configuration not stated)	i	nt
Cc1nnc(SCC(=O)Nc2ccccc2F)n1Cc1ccco1	i	1.5
O=c1[nH]c(C2CCCN(S(=O)(=O)c3ccccc3)C2)nc2c1nnn2Cc1ccc(OC(F)(F)F)cc1 (configuration not stated)	i	0.06
COc1ccc2[nH]c3c(c2c1)CCN1C(=O)N([C@@H](C)C(=O)NCCc2ccc(F)cc2)C(=O)[C@]31C	-7*	-7
COc1ccc(S(=O)(=O)N2CCCC2C(=O)NCc2ccccc2Cl)cc1 (configuration not stated)	i	nt
CCN(CC(=O)Nc1ccccc1C(F)(F)F)C(=O)c1oc2c(Cl)cccc2c1C	-6.8*	-6.8
Cc1ccc(S(=O)(=O)Nc2cccc(-n3cnnn3)c2)cc1C	i	0.03
NS(=O)(=O)c1ccc(NCc2ccccc2OCc2ccccc2F)cc1	i	3.4
O=C(Nc1cccc(F)c1)Nc1ccnn1C1CCN(C(=O)c2ccccn2)CC1	i	1
O=c1c2c3c(sc2ncn1/N=C/c1ccc([N+](=O)[O-])o1)CCCC3	i	nt
COC(=O)CCc1sc(Nc2ccccc2)nc1-c1ccc(OC)cc1	i	nt
C=CCn1c(C(C)NC(=O)C(C)(C)C)nc2ccccc21 (configuration not stated)	-6.6*	-6.6
Cc1ccc2nc3c(cc2c1)c(NC(=O)c1ccccn1)nn3CC(C)C	-7.5*	-7.5
O=C(CCNc1cccc(F)c1)c1cc2ccccc2o1	i	0.07
SMILES	KCNQ2 block	KCNQ2 pot
COC(=O)c1cccnc1NC(=S)NC1CCCCC1	i	7.7*
CC(=O)Nc1ccc(NC(=O)C(=O)c2cn(CC(=O)N3CCCCC3)c3ccccc23)cc1	i	0.38
O=[N+]([O-])c1ccc(-c2csc(N3CCc4ccccc4C3)n2)cc1	i	nt
Cc1ccc(-c2nc(N)sc2-c2ccc(C)cc2)cc1	i	nt
CCCCOC(=O)CSC1=C(C#N)C(c2ccccc2OCC)C(C#N)C(=O)N1 (configuration not stated)	i	7.1*
O=C(COc1ccc(Br)cc1)NC1CC1	i	0.88
CC(C)c1cc(-c2cc(C(=O)Nc3ccccc3)on2)nc(NC2CCCC2)n1	i	nt
O=[N+]([O-])c1c(Nc2ccccn2)cc(Cl)c2nonc12	-11*	-11
Cc1ccc(C(=O)Nc2nc(-c3ccccc3)c(-c3ccccc3)o2)cc1	i	8.4*
COc1ccc(Nc2nc(N)nc(CCl)n2)cc1	i	0.33
Cc1cccc(NC(=O)CN2C(=O)S/C(=C\C(=O)Nc3ccc(Cl)cc3)C2=O)c1	i	0.02
C=CCSc1ncnc2c1oc1nc3c(cc12)COC(C)(C)C3	i	0.61
COC(=O)C1=CN(CCOC23CC4CC(CC(C4)C2)C3)C=C(C(=O)OC)C1c1ccsc1	-7.4*	-7.4
Cn1cccc1/C=N/NC(=O)c1sc2ccccc2c1Cl	i	nt
O=C(NC12CC3CC(CC(C3)C1)C2)c1ccccc1	i	nt
CCc1cc2c(C)cc(=O)oc2cc1OC(=O)C1CCCN1C(=O)OC(C)(C)C (configuration not stated)	-6*	-6
Cc1ccc(C(=O)N/C(=C/c2ccco2)C(=O)O)cc1	i	1.2
O=C(O)CC(Cc1ccccc1)c1ccc2c(c1)OCO2 (configuration not stated)	i	nt
COc1cc(CNCc2ccccn2)ccc1OCc1ccc(Cl)cc1	i	1.3
Cc1cc(C)cc(NC(=O)c2cccn2-c2ncc(C(F)(F)F)cc2Cl)c1	-7.2*	-7.2
O=C(NCCc1c[nH]c2ccccc12)c1ccc([N+](=O)[O-])cc1	i	0.23
CC1CCC(C(C)C)C2=C1C(C#N)(C#N)C(C#N)(C#N)C(c1ccccc1)N2 (configuration not stated)	-7.8*	-7.8
O=C(O)CC1(O)C(=O)N(Cc2ccccc2)c2ccccc21 (configuration not stated)	i	1.2
Cc1ccc(CN(C)S(=O)(=O)c2c(C)noc2/C=C/N(C)C)cc1	i	nt
CCC(=O)NCCc1nc2ccccc2[nH]1	i	1.4
SMILES	KCNQ2 block	KCNQ2 pot
Cc1nonc1-c1csc(N)n1	i	0.09
O=C(COc1ccc(Cl)cc1Cl)NNC(=O)c1cccnc1	i	0.38
CC(C)Cn1cc(C(=O)N2CCC(C)CC2)c2c3ccccc3n(C)c2c1=O	-7*	-7
C/C(=N\Nc1nc(N2CCCCC2)nc(N2CCOCC2)n1)c1cccs1	-7.6*	-7.6
Cc1cccc(OCCCC(=O)Nc2ccc(S(=O)(=O)Nc3ncccn3)cc2)c1C	i	0.47
Cc1ccc(NC(=O)CN2C(=O)NC3(CCCc4ccccc43)C2=O)cc1S(=O)(=O)N1CCOCC1 (configuration not stated)	i	nt
N/C(Cc1ccc([N+](=O)[O-])cc1)=N\OC(=O)c1ccccc1Br	i	1.6
CCN1CCN(CCNC(=O)c2ccc(CS(=O)c3ccc(Cl)cc3)o2)CC1 (configuration not stated)	i	1.2
Cc1ccc(C)c(N2CCN(S(=O)(=O)c3c(C)[nH]c(C)c3C(=O)N3CCCCC3)CC2)c1	-6.7*	-6.7
CC(=O)c1cccc(NC(=O)C(OC(=O)c2cccc(S(=O)(=O)N(C)c3ccccc3)c2)c2ccccc2)c1 (configuration not stated)	-5.5*	-5.5
COc1ccnc2c1c(=O)n(Cc1ccccc1Cl)c(=O)n2C	i	nt
CC1=NN(c2ccc(C)cc2)C(=O)/C1=C\C=C\c1ccccc1	i	nt
C=C1CCN([C@@H](Cc2ccccc2)C(=O)NCc2ccc(Cl)cc2)S(=O)(=O)c2ccccc21	-6*	-6
COc1ccccc1NC(=S)NCCSc1ccc(Cl)cc1	i	nt
COc1ccc(/C=N/N(C)C2=NS(=O)(=O)c3ccccc32)cc1	i	0.89
COc1cccc(C(c2nnnn2Cc2ccco2)N2CCN(c3cccc(C)c3C)CC2)c1OC (configuration not stated)	-6.2*	-6.2

Assay outcomes as filed in PubChem.
